Whole data set: some 33,000 sequences, median “E-score (-0.5 to 0.5)” near -0.053, cut for the highest 2% near 0.37. Shown is part of a subset that was picked to be rich in the highest values.
Each sequence was assayed against Hap1 (UniProt P0CE41) (assay: PBM E-score (8-mer binding enrichment) (E-score (-0.5 to 0.5)); higher = stronger / more preferred TF binding). Settings: protein concentration: 200 nM; construct: GST-DNA-binding domain.
Experimental: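 Universal 'all 10-mer' protein binding microarrays (Agilent AMADID 015681) probed with GST-tagged S. cerevisiae TFs (full-length or DBD) made by in vitro transcription/translation (PURExpress), about 100-200 nM. Bound TF was detected with fluorescent anti-GST. Each ungapped 8-mer (which stands for itself and its reverse complement) is scored by the PBM enrichment score (E-score), a modified Wilcoxon-Mann-Whitney statistic from -0.5 to +0.5, computed with the Universal PBM Analysis Suite. Scale: above 0.35 generally sequence-specific binding.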

Sequence of UniProt P0CE41 (P0CE41 whole entry, the tested form may be a part): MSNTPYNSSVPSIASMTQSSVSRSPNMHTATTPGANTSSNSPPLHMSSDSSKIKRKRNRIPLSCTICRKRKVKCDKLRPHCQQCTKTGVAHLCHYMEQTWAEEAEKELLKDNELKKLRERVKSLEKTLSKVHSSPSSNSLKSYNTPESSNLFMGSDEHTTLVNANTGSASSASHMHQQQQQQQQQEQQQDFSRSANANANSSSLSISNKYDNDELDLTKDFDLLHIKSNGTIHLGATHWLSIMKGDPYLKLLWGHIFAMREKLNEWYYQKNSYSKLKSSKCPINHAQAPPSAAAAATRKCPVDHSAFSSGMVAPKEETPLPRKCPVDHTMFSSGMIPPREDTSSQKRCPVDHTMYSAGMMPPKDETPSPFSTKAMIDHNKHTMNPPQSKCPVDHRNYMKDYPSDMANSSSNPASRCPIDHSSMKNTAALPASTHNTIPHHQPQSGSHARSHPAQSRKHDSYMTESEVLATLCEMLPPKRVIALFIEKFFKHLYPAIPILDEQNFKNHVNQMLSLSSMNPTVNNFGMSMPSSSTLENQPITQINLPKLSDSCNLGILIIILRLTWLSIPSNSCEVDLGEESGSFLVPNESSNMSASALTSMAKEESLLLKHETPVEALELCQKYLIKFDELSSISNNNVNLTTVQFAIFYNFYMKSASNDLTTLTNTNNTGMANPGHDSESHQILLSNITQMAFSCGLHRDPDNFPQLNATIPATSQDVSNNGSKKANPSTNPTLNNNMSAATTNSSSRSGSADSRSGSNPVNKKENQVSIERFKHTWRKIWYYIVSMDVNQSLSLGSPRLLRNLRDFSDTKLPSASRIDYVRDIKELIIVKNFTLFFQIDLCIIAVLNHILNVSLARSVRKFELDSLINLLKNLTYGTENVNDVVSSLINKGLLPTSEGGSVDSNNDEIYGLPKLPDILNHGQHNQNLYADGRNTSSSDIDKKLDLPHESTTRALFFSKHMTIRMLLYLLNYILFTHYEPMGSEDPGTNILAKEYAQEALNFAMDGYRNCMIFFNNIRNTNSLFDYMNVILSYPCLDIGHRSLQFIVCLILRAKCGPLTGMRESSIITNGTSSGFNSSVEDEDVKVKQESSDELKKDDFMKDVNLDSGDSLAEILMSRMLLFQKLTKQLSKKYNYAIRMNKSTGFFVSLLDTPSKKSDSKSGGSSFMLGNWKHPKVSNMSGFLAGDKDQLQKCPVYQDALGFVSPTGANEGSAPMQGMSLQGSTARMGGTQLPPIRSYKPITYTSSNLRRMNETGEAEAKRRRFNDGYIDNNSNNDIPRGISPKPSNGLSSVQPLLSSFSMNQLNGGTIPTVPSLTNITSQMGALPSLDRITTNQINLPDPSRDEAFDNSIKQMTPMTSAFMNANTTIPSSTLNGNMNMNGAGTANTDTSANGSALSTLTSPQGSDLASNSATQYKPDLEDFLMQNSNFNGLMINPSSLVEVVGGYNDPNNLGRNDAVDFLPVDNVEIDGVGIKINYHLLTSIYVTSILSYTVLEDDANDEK

| Sequence | PBM E-score |
| --- | --- |
| AACGGTCG | 0.23 |
| CTAGAGGA | -0.241 |
| GAGCGTGA | -0.183 |
| CGCCATCC | -0.00934 |
| CCGATCGA | 0.325 |
| GCGTTGTA | -0.0982 |
| CGGAGGAG | 0.284 |
| TGACTCAA | -0.251 |
| AAAAGCCT | -0.221 |
| CATGAGGA | -0.0511 |
| ACCCGATA | 0.439 |
| GCCCGGCC | 0.329 |
| AAGCCGGT | 0.332 |
| CGCTACGA | 0.111 |
| ACCGGGGC | 0.291 |
| AACCGATT | 0.263 |
| GCGACAGC | 0.0479 |
| ACCTCGCT | 0.0563 |
| CCGTTGCC | 0.299 |
| CAGATTGA | -0.0798 |
| ACGGGCCG | 0.29 |
| GGAAGCCA | -0.0815 |
| AACAAAGT | 0.00728 |
| ACGGGGAG | -0.0069 |
| AAACCCCG | 0.438 |
| CCGCGGTA | 0.303 |

| Sequence | PBM E-score |
| --- | --- |
| CACCGATA | 0.375 |
| AAAGGCAT | -0.125 |
| GGCCAGCA | -0.0771 |
| CGTCCGGC | 0.41 |
| AAAACTAG | -0.116 |
| CGCGATAC | 0.17 |
| AACTCCGT | 0.447 |
| GCTCCGAA | 0.367 |
| CATCGCCG | 0.293 |
| TCCGAGAA | 0.381 |
| ACTCCCGG | 0.378 |
| AACCGGAG | 0.425 |
| GACTCCGC | 0.174 |
| AGTCGGTA | 0.0714 |
| ACGGGCCA | 0.226 |
| CTCCGTAC | 0.196 |
| ATATCCGA | 0.463 |
| ACATGTAG | -0.081 |
| CAGAAACC | -0.0171 |
| ATCACGGC | 0.134 |
| CCGGACGG | 0.444 |
| GGGGTATA | 0.103 |
| AGCCAAGA | -0.26 |
| AATCCCGA | 0.409 |
| CTCTCCGC | 0.0772 |
| CCCGCACC | 0.151 |

| Sequence | PBM E-score |
| --- | --- |
| AGGGCTAA | -0.2 |
| TCCGCCGA | 0.425 |
| GCAGTAGA | -0.3 |
| GCCGGCAA | 0.373 |
| CAACCCAC | -0.131 |
| CGGACCTA | 0.425 |
| AAGGCCGT | 0.212 |
| ACCCATGC | -0.249 |
| ATCCCCGA | 0.44 |
| GGTAACAA | 0.13 |
| CGACACGA | 0.0811 |
| AATCCGAT | 0.401 |
| CATCGGAG | 0.292 |
| AATCAAAG | -0.129 |
| CCGGAACA | 0.376 |
| AGAGCCGG | 0.263 |
| CGTTCCGA | 0.123 |
| CTCCGCTA | 0.336 |
| TAGACCCA | -0.194 |
| GTCGAAAA | -0.0295 |
| ACGTCGGA | 0.256 |
| CGCTGGGA | 0.0217 |
| GCCGGTCA | 0.177 |
| AAACACCG | 0.388 |
| ACGGCCGT | 0.373 |
| AAAGCCGC | 0.305 |

| Sequence | PBM E-score |
| --- | --- |
| GCGGATAA | 0.294 |
| AGCTTAGA | -0.00759 |
| CGCCGGAA | 0.357 |
| CGCTAGCG | 0.0545 |
| GCGGACCC | 0.266 |
| ATCCGGAA | 0.396 |
| CGACCTAA | 0.161 |
| CCTGAGTC | -0.0525 |
| ACGCAAAG | -0.0974 |
| CGGTTGAG | 0.18 |
| CGGCTACG | 0.111 |
| CATCCGGC | 0.342 |
| ACCACACT | -0.0326 |
| GGCTCTAC | 0.0591 |
| GGCGAACC | 0.0857 |
| CATCGAGG | -0.23 |
| AGGTCCGA | 0.404 |
| CACCACAA | -0.117 |
| GGTCCAAA | 0.0135 |
| ATCCGCAG | 0.208 |
| CCGGACCC | 0.374 |
| CACAGCTG | -0.194 |
| GCGGACAA | 0.304 |

From the supplement of paper PMC3334620
